This is an account of results in PubChem BioAssay (EPA / NIEHS).

The source made the active and inactive calls. Rule for the calls: active = hit-call score of the fitted dose curve at least 0.9, where 1 is the maximum; inactive = score below 0.9.

Read-out in test [1]: TIMP metallopeptidase inhibitor 1 (TIMP1), TIMP1 (gene 7076)
As to the kind of experiment: BSK_hDFCGF_TIMP1: BioMAP Diversity Plus: hDFCGF Assay for TIMP metallopeptidase inhibitor 1 (TIMP1) Biomarker Activity (AID 2283062). The note with it: primary human foreskin fibroblasts; actives raise or lower the signal. The procedure, abridged:
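Fibroblasts from human foreskin are treated with test chemical and harvested at 24 h. TIMP-1 is quantified by ELISA, and gain or loss of signal is scored against DMSO.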

Read-out in test [2]: Monokine induced gamma interferon (MIG), CXCL9 (gene 4283)
As to the kind of experiment: BSK_hDFCGF_MIG: BioMAP Diversity Plus: hDFCGF Assay for Monokine induced gamma interferon (MIG) Biomarker Activity (AID 2283063). The following applies: primary human foreskin fibroblasts; actives raise or lower the signal. A digest of the protocol: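 MIG signal, determined by ELISA, reflects 24 h chemical exposure of human skin primary fibroblasts. DMSO serves as negative control and baseline.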

Read-out in test [3]: Plasminogen activator inhibitor-1 (PAI1), SERPINE1 (gene 5054)
Description: BSK_hDFCGF_PAI1: BioMAP Diversity Plus: hDFCGF Assay for Plasminogen activator inhibitor-1 (PAI1) Biomarker Activity (AID 2283066). The note with it: primary human foreskin fibroblasts; actives raise or lower the signal. The procedure, abridged: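 PAI-1 levels in human dermal foreskin fibroblasts were quantified by ELISA 24 h after dosing, with gain or loss analysed against DMSO. Overt cytotoxicity was checked by sulforhodamine B total-protein staining in parallel cultures.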

Read-out in test [4]: Intercellular Adhesion Molecule 1 (ICAM1), ICAM1 (gene 3383)
As to the kind of experiment: BSK_KF3CT_ICAM1: BioMAP Diversity Plus: KF3CT Assay for Intercellular Adhesion Molecule 1 (ICAM1) Biomarker Activity (AID 2283067). The following applies: primary human keratinocytes with fibroblasts; actives raise or lower the signal. A digest of the protocol: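 Dose the keratinocyte/fibroblast co-culture, wait 24 h, measure ICAM-1 by ELISA, then fit increases or decreases against DMSO. Cytotoxicity is checked in parallel cultures by SRB total-protein staining.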

Read-out in test [5]: Interferon-gamma inducible Protein 10 (IP10), CXCL10 (gene 3627)
As to the kind of experiment: BSK_KF3CT_IP10: BioMAP Diversity Plus: KF3CT Assay for Interferon-gamma inducible Protein 10 (IP10) Biomarker Activity (AID 2283068). The following applies: primary human keratinocytes with fibroblasts; actives raise or lower the signal. A digest of the protocol:
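Human keratinocyte plus foreskin fibroblast primary co-culture exposed to test chemical for 24 h; IP-10 measured by ELISA. Concentration-response fitted bidirectionally against DMSO control as baseline.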

Test [6] in a line: BSK_KF3CT_SRB: Viability Assessment in the BioMAP Diversity Plus: KF3CT Assay (AID 2283069). The following applies: primary human keratinocytes with fibroblasts. The procedure, abridged: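 Cytotoxicity was gauged by SRB staining (0.1% SRB, 10% TCA fixation, 560 nm) of parallel cultures at 24 h. The cells were primary human skin keratinocytes co-cultured with fibroblasts, and activity was fitted in both directions against DMSO.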

Read-out in test [7]: Interleukin-1 alpha (IL1a), IL1A (gene 3552)
Description: BSK_KF3CT_IL1a: BioMAP Diversity Plus: KF3CT Assay for Interleukin-1 alpha (IL1a) Biomarker Activity (AID 2283070). The note with it: primary human keratinocytes with fibroblasts; actives raise or lower the signal. A digest of the protocol: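 IL-1a was detected by ELISA 24 h after chemical treatment of a co-culture of human skin keratinocytes and foreskin fibroblasts. Gain or loss of signal was fitted against the DMSO baseline.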

Read-out in test [8]: Transforming growth factor beta 1 (TGFb1), TGFB1 (gene 7040)
Description: BSK_KF3CT_TGFb1: BioMAP Diversity Plus: KF3CT Assay for Transforming growth factor beta 1 (TGFb1) Biomarker Activity (AID 2283072). The note with it: primary human keratinocytes with fibroblasts; actives raise or lower the signal. A digest of the protocol: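 ELISA quantifies TGF-b1 at 24 h post-dose in a primary human skin co-culture of keratinocytes and fibroblasts, with gain or loss judged against DMSO. Parallel SRB total-protein staining flags overt cytotoxicity.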

Read-out in test [9]: C-C motif chemokine 2 (Homo sapiens) (UniProt P13500)
Description: BSK_KF3CT_MCP1: BioMAP Diversity Plus: KF3CT Assay for Monocyte Chemoattractant Protein 1 (MCP1/CCL2) Biomarker Activity (AID 2283073). The following applies: primary human keratinocytes with fibroblasts; actives raise or lower the signal. A digest of the protocol: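 Keratinocytes and foreskin fibroblasts were co-cultured, dosed with chemical, and sampled 24 h later. MCP-1 was quantified by ELISA, and the endpoint was analyzed with bidirectional fitting using DMSO as negative control.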

Read-out in test [10]: Matrix Metallopeptidase 9 (MMP9), MMP9 (gene 4318)
As to the kind of experiment: BSK_KF3CT_MMP9: BioMAP Diversity Plus: KF3CT Assay for Matrix Metallopeptidase 9 (MMP9) Biomarker Activity (AID 2283074).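 For AC50: MMP9 protein level quantified by ELISA in the co-culture.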 The following applies: primary human keratinocytes with fibroblasts; actives raise or lower the signal. The procedure, abridged:
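MMP-9 quantified by ELISA after 24 h chemical treatment of primary human skin keratinocyte/fibroblast co-cultures; gain or loss fitted against DMSO, with parallel SRB staining (0.1% SRB, 560 nm) for overt cytotoxicity.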

Read-out in test [11]: urokinase plasminogen activator (uPA), PLAU (gene 5328)
Description: BSK_KF3CT_uPA: BioMAP Diversity Plus: KF3CT Assay for urokinase plasminogen activator (uPA) Biomarker Activity (AID 2283075). The note with it: primary human keratinocytes with fibroblasts; actives raise or lower the signal. A digest of the protocol:
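ELISA read-out of uPA 24 h after dosing human skin keratinocytes co-cultured with foreskin fibroblasts. Signal change fitted both ways relative to DMSO; sulforhodamine B on parallel cultures marks overt cytotoxicity.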

Read-out in test [12]: CD40, CD40 (gene 958)
As to the kind of experiment: BSK_LPS_CD40: BioMAP Diversity Plus: LPS Assay for CD40 Biomarker Activity (AID 2283076). The following applies: primary human HUVEC with PBMC; actives raise or lower the signal. The procedure, abridged:
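CD40 signal, measured by ELISA, is fitted in both directions relative to DMSO vehicle. The system is an LPS-driven human vascular primary co-culture of endothelial cells and PBMC, sampled 24 h after compound addition.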

Read-out in test [13]: Interleukin-8 (IL8), CXCL8 (gene 3576)
As to the kind of experiment: BSK_LPS_IL8: BioMAP Diversity Plus: LPS Assay for Interleukin-8 (IL8) Biomarker Activity (AID 2283078). The note with it: primary human HUVEC with PBMC; actives raise or lower the signal. The procedure, abridged: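 Endothelial cells and PBMC from human donors are co-cultured, treated with chemicals and LPS, then assayed for IL-8 by ELISA after 24 h. Parallel SRB staining (0.1% SRB after 10% TCA fixation, 560 nm) flags cytotoxicity.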

Test [14] is described as follows: BSK_LPS_SRB: Viability Assessment in the BioMAP Diversity Plus: LPS Assay (AID 2283079).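 Note: total protein by sulforhodamine B absorbance as a cytotoxicity measure; measured one day after compound addition; fitted in both directions against DMSO so loss or gain of signal counts.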 The following applies: primary human HUVEC with PBMC. The procedure, abridged:
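Overt cytotoxicity was gauged by sulforhodamine B total-protein staining in a primary human vascular endothelial and mononuclear cell co-culture 24 h post-dosing. Activity was fitted in both directions relative to DMSO.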

Read-out in test [15]: Interleukin-1 alpha (IL1a), IL1A (gene 3552)
As to the kind of experiment: BSK_LPS_IL1a: BioMAP Diversity Plus: LPS Assay for Interleukin-1 alpha (IL1a) Biomarker Activity (AID 2283080). The note with it: primary human HUVEC with PBMC; actives raise or lower the signal. The procedure, abridged: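 Measured: IL-1 alpha via ELISA at 24 h in LPS-activated human umbilical vein endothelium–PBMC co-culture. Baseline: DMSO, bidirectional fitting.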

Read-out in test [16]: Monocyte Chemoattractant Protein-1 (MCP1), CCL2 (gene 6347)
Description: BSK_LPS_MCP1: BioMAP Diversity Plus: LPS Assay for Monocyte Chemoattractant Protein-1 (MCP1) Biomarker Activity (AID 2283081).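 For AC50: secreted MCP-1 protein quantified by ELISA in culture supernatant.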 The note with it: primary human HUVEC with PBMC; actives raise or lower the signal. The procedure, abridged: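 LPS-stimulated HUVEC/PBMC co-culture; chemical, 24 h; MCP-1 by ELISA; bidirectional fit vs DMSO; cytotoxicity via SRB (0.1% stain, 10% TCA fix, 560 nm) in parallel wells.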

Read-out in test [17]: Vascular cell adhesion molecule 1 (VCAM1), VCAM1 (gene 7412)
Description: BSK_hDFCGF_VCAM1: BioMAP Diversity Plus: hDFCGF Assay for Vascular cell adhesion molecule 1 (VCAM1) Biomarker Activity (AID 2283065). The following applies: primary human foreskin fibroblasts; actives raise or lower the signal. A digest of the protocol:
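Cells are dosed, cultured for 24 h, then VCAM-1 is quantified by ELISA; signal increases and decreases are both fitted relative to DMSO.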

Read-out in test [18]: E-selectin (Homo sapiens) (UniProt P16581)
As to the kind of experiment: BSK_LPS_Eselectin: BioMAP Diversity Plus: LPS Assay for Eselectin Biomarker Activity (AID 2283077). The note with it: primary human HUVEC with PBMC; actives raise or lower the signal. A digest of the protocol: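 Signal of E-selectin, detected by ELISA, served as the endpoint; cells were umbilical vein endothelium with PBMC, read 24 h after treatment. DMSO defined baseline, and both increases and decreases were fitted.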

Read-out in test [19]: TIMP metallopeptidase inhibitor 2 (TIMP2), TIMP2 (gene 7077)
As to the kind of experiment: BSK_KF3CT_TIMP2: BioMAP Diversity Plus: KF3CT Assay for TIMP metallopeptidase inhibitor 2 (TIMP2) Biomarker Activity (AID 2283071). The following applies: primary human keratinocytes with fibroblasts; actives raise or lower the signal. A digest of the protocol:
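TIMP-2 measured by ELISA at 24 h in human keratinocyte/fibroblast primary co-cultures exposed to chemicals. Both increases and decreases were fitted against DMSO. Parallel cultures were stained with SRB for total protein as an overt-cytotoxicity check.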

Chain of E-selectin (Homo sapiens) (P16581 whole entry, looked up): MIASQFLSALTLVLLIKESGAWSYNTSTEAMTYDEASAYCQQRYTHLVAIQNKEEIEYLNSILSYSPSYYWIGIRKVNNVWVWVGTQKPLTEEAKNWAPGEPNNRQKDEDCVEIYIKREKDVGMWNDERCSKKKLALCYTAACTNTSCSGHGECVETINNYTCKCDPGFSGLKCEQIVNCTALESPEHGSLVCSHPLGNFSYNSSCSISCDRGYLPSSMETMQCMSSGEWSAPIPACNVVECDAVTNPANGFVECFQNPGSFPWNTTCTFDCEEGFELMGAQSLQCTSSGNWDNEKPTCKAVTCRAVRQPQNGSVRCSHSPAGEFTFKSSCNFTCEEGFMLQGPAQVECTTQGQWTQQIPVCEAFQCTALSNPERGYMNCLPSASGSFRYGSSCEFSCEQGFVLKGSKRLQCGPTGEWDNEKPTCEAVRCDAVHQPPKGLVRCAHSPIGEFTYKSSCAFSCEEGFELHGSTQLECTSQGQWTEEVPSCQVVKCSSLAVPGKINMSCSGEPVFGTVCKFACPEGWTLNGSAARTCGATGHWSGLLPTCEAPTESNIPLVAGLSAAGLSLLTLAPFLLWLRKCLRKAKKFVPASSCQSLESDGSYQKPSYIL

As to `O=c1n(CC2CO2)c(=O)n(CC2CO2)c(=O)n1CC1CO1` (stereo not drawn), the result in [1], in test [4], in test [5], in [6], in test [7] and in [8] was inactive. Moreover, the outcome in test [9], in test [11] and in [15] was inactive. Also, the AC50 (as a rule, the midpoint of the concentration-response curve, whichever way the signal moves) in test [2] was 15.5 µM (active); in test [3], 22 µM (active); in [10], 20 µM (active); in test [12] it was 16.3 µM (active); in [13], 10.8 µM (active); in test [14] it was 12.2 µM (active). The AC50 in test [16] was 19.5 µM (active).
Take `Nc1cccc(N)c1`: the outcome in [1], in [2], in test [17], in [3], in test [4] and in [7] was inactive. Further, the result in [8], in [9], in [10], in [11], in test [12] and in test [18] was inactive. Further, the outcome in test [13], in test [14], in test [15] and in [16] was inactive.
Regarding `CCCN(C1CCN(C(=O)C2CCNCC2)CC1)[C@@H]1CCc2ccc(OC)cc2C1`, the result in test [1], in test [2], in test [3], in test [4], in test [5] and in [6] was inactive. Moreover, the result in test [7], in test [19], in [8], in test [9], in test [11] and in [12] was inactive. The result in test [18], in test [13], in test [14], in [15] and in [16] was inactive.
In the case of `Oc1ccc2c(c1)-c1ccccc1C2`, the outcome in test [1], in [2], in [3], in test [4], in test [6] and in test [7] was inactive. For the same compound, the outcome in [8], in [9], in [11], in test [13], in test [15] and in test [16] was inactive. The AC50 in test [12] and in [14] was 20 µM (active) in each case.
